ERb SRC1 inh: ER-beta (human) coactivator binding inhibition. TR-FRET ER-beta LBD / SRC1-Cy5 peptide binding; receptor agonist-loaded with 1 µM estradiol. inhibition, % at 25.6 µM. 1.3% of 86,000 active. AID 633;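 active means compounds whose percent inhibition of the receptor-coactivator binding signal exceeds about 50% in the single-dose screen, limit read from the data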;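 further: 0% = receptor plus peptide wells without compound and 100% = peptide-only wells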
ERa SRC1 pot: ER-alpha (human) coactivator binding potentiation | P03372 | TR-FRET ERalpha-LBD/SRC-Cy5 coactivator binding, 2 h; 100 = basal binding, no effect | coactivator binding (% of control), % at 25.6 µM | 1.3% of 86,000 active | AID 639; in the data active means activity above about 200%;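 further: binding measured in presence of low estradiol as agonist stimulus; 0% = peptide alone without receptor and 100% = receptor with peptide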
Target sequence (P03372 whole entry, looked up, the tested form may be a part): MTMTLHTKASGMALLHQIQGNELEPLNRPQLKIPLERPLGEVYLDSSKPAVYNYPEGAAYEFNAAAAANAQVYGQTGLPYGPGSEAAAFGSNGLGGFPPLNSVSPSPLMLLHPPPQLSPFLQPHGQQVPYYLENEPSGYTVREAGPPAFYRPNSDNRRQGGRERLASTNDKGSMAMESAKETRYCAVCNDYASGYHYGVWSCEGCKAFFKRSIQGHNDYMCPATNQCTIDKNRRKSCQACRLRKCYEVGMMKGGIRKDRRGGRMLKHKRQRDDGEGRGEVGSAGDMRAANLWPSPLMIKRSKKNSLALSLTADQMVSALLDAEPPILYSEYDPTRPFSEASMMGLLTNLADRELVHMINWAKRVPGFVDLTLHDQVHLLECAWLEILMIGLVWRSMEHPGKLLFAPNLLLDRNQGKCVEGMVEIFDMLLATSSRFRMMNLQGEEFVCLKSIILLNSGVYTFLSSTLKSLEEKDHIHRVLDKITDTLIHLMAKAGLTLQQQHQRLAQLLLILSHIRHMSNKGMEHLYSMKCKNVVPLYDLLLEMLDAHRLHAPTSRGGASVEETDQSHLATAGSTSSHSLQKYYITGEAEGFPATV
FAK blocker: inhibitors of human focal adhesion kinase; inhibition, %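 (tested at 7 µM)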; biochemical FAK kinase activity assay; 0.84% of 97,000 active; AID 727; Q05397;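 further: 0% = DMSO and 100% = reference compound high control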
ERa coact inh: ER-alpha (human) coactivator binding inhibition | P03372 | TR-FRET ER-alpha LBD / SRC-1 peptide, estradiol-bound | inhibition, % at 25.6 µM | 1.7% of 86,000 active | AID 629; in the data active means inhibition above about 50%;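 further: 0% = receptor plus peptide control and 100% = peptide only without receptor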
FAK inh conf: confirmation of human focal adhesion kinase (FAK) inhibitors; inhibition, % at 7 µM; FAK kinase biochemical inhibition assay; 28% of 750 active; shares compounds with FAK blocker
* hit, by the source's call; . = no result shown; [ ] = another dose, or the depositor's remark. The list is not random: actives were taken first. Their share in the collection is about 3.2%. Unless noted, no stated cut-off is given here; in the data, active means inhibition above about 19%; inactive means the rest.

SMILES	ERb SRC1 inh	ERa SRC1 pot	FAK blocker	ERa coact inh	FAK inh conf
O=C1CN(c2ccc(Cl)cc2)C(=O)CN1NC(=S)Nc1ccc(Cl)cc1	.	.	-6	.	.
CCOC(=O)c1ccc(NC(=O)C2=C(C)Nc3nc(CCCO)nn3C2c2ccc(OC)cc2)cc1 (configuration not stated)	-3	116	10	3	.
Cc1nnc(NC(=O)CSc2ncnc3c2cnn3-c2ccccc2C)s1	.	.	30*	.	2
COc1cccc(CN2CC(O)=C(c3nc(-c4ccc(Cl)cc4)cs3)C2=N)c1	.	.	32*	.	26*
O=c1[nH]c(Nc2ccccc2)cc2ccccc12	10	92	38*	19	35*
COCCn1c(=N)c(C(=O)NCc2ccco2)cc2c(=O)n3ccccc3nc21	24	107	.	2	.
COC(=O)Cc1ccc2c3ccccc3n(C)c2c1	7	91	41*	1	32*
CCn1c(=O)c(C(=O)Nc2nc3ccccc3[nH]2)c(O)c2ccccc21	.	.	23*	.	21*
CC(=O)N(CCC(c1ccccc1)c1ccco1)Cc1cccs1 (configuration not stated)	-4	74	-5	-6	.
CN1C(=O)CSc2ccc(NC(=O)N3CCC(N4CCCCC4)CC3)cc21	51*	53	5	58*	.
COc1ccc(NC(=O)Cn2nnc(-c3ccccc3F)n2)cc1	-4	99	-10	0	.
Cc1nn(C(=O)c2ccco2)c(C)c1CN1C(=O)c2ccccc2C1=O	8	200*[fluorescence artefact?]	32*	28	8
Cc1cc(Cl)c(S(=O)(=O)N2CCN(c3ccc(F)cc3)CC2)cc1OCC(=O)NC1CCCCC1	1	92	-1	0	.
N=C1/C(=C/c2cccs2)C(=O)N=C2SN=C(SCc3ccccc3)N12	.	.	-4	.	.
Cc1ccc2cc(CN(C)C(=O)C3CCCO3)c(=O)[nH]c2c1 (configuration not stated)	-1	94	3	1	.
Cc1ccc(NC(=O)Cn2cncc2-c2ccc([N+](=O)[O-])cc2)cc1C	.	.	24*	.	9
CS(=O)(=O)N(CC(=O)Nc1ccc2c(c1)OCO2)Cc1ccccc1	31	117	-1	0	.
CC(C)CCNC(=O)c1ccc2c(c1)N(Cc1ccccc1)C(=O)CS2=O (configuration not stated)	-14	122	.	-8	.
O=C(Oc1ccc2c(c1)OCO2)c1cc2c(s1)CCC2	83*	11	24*	93*[fluorescence artefact?]	3
Cc1cc2cc(CNC(=O)C3CC3)ccc2n1C	.	.	4	.	.
Brc1ccc2ncnc(Nc3ccc(N4CCOCC4)cc3)c2c1	82*[fluorescence artefact?]	32	20*	59*[fluorescence artefact?]	18
O=C(C1COc2ccccc2O1)N1CCc2ccccc21 (configuration not stated)	34	345*[fluorescence artefact?]	24*	21	7
O=C(NCc1ccc2c(c1)OCO2)c1ccccn1	-1	98	0	2	.
COc1ccccc1NC(=O)Cn1nnc(-c2ccccc2NC(=O)c2ccco2)n1	16	84	27*	-38	15
O=C(NNC(=O)c1cc2cc3ccccc3nc2s1)c1cccc(Cl)c1	.	.	30*	.	5
SMILES	ERb SRC1 inh	ERa SRC1 pot	FAK blocker	ERa coact inh	FAK inh conf
CC(C)(C)c1nc(SCC(=O)NCc2ccco2)c2ccccc2n1	.	.	38*	.	17
CCc1ccc(CNc2ccc(O)cc2)cc1	56*[fluorescence artefact?]	71	56*	26	4
Cc1nnc2ccc(N3CCC(C(N)=O)(N4CCCCC4)CC3)nn12	2	106	.	-1	.
O=C(Cn1cnc2scc(-c3ccccc3)c2c1=O)N1CCOCC1	25	110	0	25	.
O=C(NC1(O)C(=O)c2ccccc2C1=O)c1ccccc1	.	.	22*	.	7
CN1c2ccccc2C(C)(C)C12C=Nc1c(ccc3ccccc13)O2 (configuration not stated)	-19	90	32*	-7	3
O=C(NC1CCCCC1)N1CCN(CCc2ccccc2)CC1	-1	122	5	-2	.
Cc1oc(-c2ccccc2F)nc1CS(=O)(=O)CC(=O)NCc1ccco1	91*[fluorescence artefact?]	22	27*	91*[fluorescence artefact?]	-1
C=CCNC(=O)C1CC(=O)N(c2ccc(OCC(=O)Nc3ccccc3)cc2)C1 (configuration not stated)	-17	102	1	-18	.
O=C(NNC(=O)c1cc(-c2ccc(Cl)c(Cl)c2)nc2ccccc12)Nc1ccccc1	.	.	-3	.	.
O=C(Cn1c(=O)n(Cc2ccco2)c(=O)c2c3c(sc21)CCCC3)Nc1ccccc1	-12	107	1	-9	.
CN(CCCNC(=O)c1cccn2c(=O)c3ccccc3nc12)Cc1ccccc1	.	.	8	.	.
CSc1nc(Oc2ccc3ccccc3c2)c2ccccc2n1	.	.	3	.	.
CCN(CC)CCn1c2ccccc2c2cnc(N)c(C#N)c21	-15	106	40*	-2	18
CCCC(=O)C1=C(O)C(C(=O)OC)C(C)(C)CC1=Nc1ccc(N)cc1 (configuration not stated)	-1	100	-2	-5	.
Cn1c(=O)[nH]c(=O)c2c1nc(Br)n2CCCSc1nc2ccccc2o1	2	84	19*	0	1
COc1ccc(-c2ccc3c(N)c(C(=O)c4ccc(OC)c(OC)c4)sc3n2)cc1	.	.	35*	.	25*
CCOC(=O)c1c(N)sc2c(O)c(Br)ccc12	12	81	19*	-1	1
O=C(N/N=C/c1cccc(F)c1)c1cc(-c2ccco2)nc2ccccc12	.	.	68*	.	36*
O=C(NCCCN1CCc2ccccc2C1)Nc1ccc(Cl)cc1	-7	99	-1	8	.
O=S(=O)(Nc1cnc2ccccc2c1)N1CCCCCC1	13	110	3	12	.
COc1cc(OC)c(-c2nn3c(-c4ccco4)nnc3s2)cc1OC	7	71	3	25	.
O=c1c2cc(N3CCOCC3)ccc2[nH]c(=S)n1CCN1CCCC1	15	84	.	29	.
C=CCn1c(SCC(=O)c2cc(C)n(CCOC)c2C)nc2sc(C)c(C)c2c1=O	.	.	-3	.	.
C=CCOc1ccc(/C=C/C(C)=N\O)cc1	-47	144	20*	-39	5
CCN1C(=O)c2cccc3c(S(=O)(=O)NCc4ccco4)ccc1c23	-6	108	21*	-1	4
O=C(CCNS(=O)(=O)c1cccs1)Nc1nccs1	-4	124	83*	-6	-1
Cc1ccc(-c2nc3sc4c(c3c(=O)n2N)CCCC4)cc1	7	120	1	-3	.
COc1ccc(C(=O)Nc2ccc(Cl)cc2C(=O)NCCN2CCOCC2)cc1	-12	122	1	1	.
CCC(C)C(=O)N1c2ccccc2C(=C2SC(C(=O)OC)=C(C(=O)OC)S2)C(=S)C1(C)C (configuration not stated)	.	.	1	.	.
